Screening results as filed in PubChem.
Lamin A splicing – qHTS Assay for Modulators of Lamin A Splicing. hit rate 0.01% among 200,000. Potency, µM (doses to about 46.1 µM), for the others: at the highest dose ratio change, negative = inhibition, hits mostly inhibitors. AID 1487, 2009. HeLa LMNA splicing GFP/RFP minigene ratio, 48 h; active means well fitted inhibition curve with a large enough effect in the signal ratio, with a control signal flat, not every such curve was filed as active; inconclusive means small, poorly fitted or top-dose-only effect, or effect the other way, or a change in a side signal; the % refers to the signal ratio; further: potency means the concentration at half of the fitted maximal effect
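Read-out is the ratio of GFP to DsRed2 object intensity, acquired by 488 nm laser-scanning cytometry on HeLa lamin A-EGFP minigene reporter cells. Compound incubation 48 hrs at 37 °C in Opti-MEM with 2% FBS; DMSO 0.5% final.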
HPGD block – qHTS Assay for Inhibitors of HPGD (15-Hydroxyprostaglandin Dehydrogenase); hit rate 4.3% among 150,000; Potency, µM, for inactives: top-dose activity change, negative = inhibition, usual class: inhibitors; purified HPGD, NADH fluorescence kinetic, PGE2 substrate; 15-hydroxyprostaglandin dehydrogenase [NAD(+)] (Homo sapiens), P15428; AID 894, 2007; further: potency means the concentration at half of the fitted maximal effect
Target sequence (P15428 whole entry, looked up): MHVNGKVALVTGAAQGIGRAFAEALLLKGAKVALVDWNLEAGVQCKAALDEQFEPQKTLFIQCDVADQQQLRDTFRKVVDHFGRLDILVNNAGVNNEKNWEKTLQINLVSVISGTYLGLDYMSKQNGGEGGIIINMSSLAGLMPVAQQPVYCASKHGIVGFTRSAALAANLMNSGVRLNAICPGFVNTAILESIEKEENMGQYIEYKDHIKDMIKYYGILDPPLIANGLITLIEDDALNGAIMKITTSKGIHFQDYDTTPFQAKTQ
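NADH formation kinetics: reaction with 30 uM PGE2 and 1 mM NAD+ (final), 20 nM enzyme, Tris-HCl pH 8 with Tween 20, after 15 min compound preincubation at room temperature. Fluorescence change, last versus first of five reads.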
IMPase cell inh – qHTS Assay for Identifying the Cell-Membrane Permeable IMPase Inhibitors | Inositol monophosphatase 1 (Rattus norvegicus), P97697 | CHO-M1 cells, IP1 accumulation, HTRF TR-FRET ratio | inhibition (IP1 accumulation), % at 46.1 µM | 120,000 tested, under 10 active | AID 901, 2007; active means well fitted curve in the direction sought with a large enough effect in the signal ratio, not every such curve was filed as active; inconclusive means small, poorly fitted or top-dose-only effect, or a change in a side signal; inactive means no such curve, though single readings can be large or run the other way; the % refers to the signal ratio;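 further: cells stimulated with carbachol in lithium chloride buffer; plate controls were DMSO basal wells for no effect and reference inhibitor wells for full effect; higher means more IMPase inhibition seen as more IP1 and lower FRET ratio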
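The IP-One HTRF competitive assay in carbachol-stimulated CHO-M1 cells quantifies cellular IP1. Compounds spanned up to 46 uM final, and activity is expressed as AC50 from concentration-response fits of the ratio and donor data.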
KinaseGlo FLuc – Counterscreen for Luciferase (Kinase-Glo TM) Inhibition; Potency, µM (series often up to 38.3 µM), inactives show top-dose activity change, negative = inhibition, actives largely listed as inhibitors; Kinase-Glo luciferase, ATP luminescence, 8 min; AID 1379, 2008; Luciferin 4-monooxygenase (Photuris pensylvanica), Q27757; hit rate 0.28% among 200,000; active means well fitted inhibition curve with a large enough effect; inconclusive means small, poorly fitted or top-dose-only effect; further: potency means the concentration at half of the fitted maximal effect; nearly all actives have a fitted effect of over 60% in size
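Light output from Kinase-Glo luciferase with luciferin and 10 uM ATP in 50 mM imidazole pH 7.2, KCl, MgCl2, Tween 20, BSA; compound pin-delivered, 8-min ambient incubation, then luminescence read.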
ALDH1A1 inh – qHTS Assay for Inhibitors of Aldehyde Dehydrogenase 1 (ALDH1A1); Aldehyde dehydrogenase 1A1 (Homo sapiens), P00352; Purified ALDH1A1, NADH fluorescence, propionaldehyde substrate; Potency, µM (top dose mostly 75.3 µM), for inactives: top-dose activity, negative = inhibition, most hits filed as inhibitors; AID 1030, 2008; hit rate 7.3% among 220,000;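 further: potency means the concentration at half of the fitted maximal effect; plate controls were no enzyme wells and a reference inhibitor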
Target sequence (P00352 whole entry, looked up): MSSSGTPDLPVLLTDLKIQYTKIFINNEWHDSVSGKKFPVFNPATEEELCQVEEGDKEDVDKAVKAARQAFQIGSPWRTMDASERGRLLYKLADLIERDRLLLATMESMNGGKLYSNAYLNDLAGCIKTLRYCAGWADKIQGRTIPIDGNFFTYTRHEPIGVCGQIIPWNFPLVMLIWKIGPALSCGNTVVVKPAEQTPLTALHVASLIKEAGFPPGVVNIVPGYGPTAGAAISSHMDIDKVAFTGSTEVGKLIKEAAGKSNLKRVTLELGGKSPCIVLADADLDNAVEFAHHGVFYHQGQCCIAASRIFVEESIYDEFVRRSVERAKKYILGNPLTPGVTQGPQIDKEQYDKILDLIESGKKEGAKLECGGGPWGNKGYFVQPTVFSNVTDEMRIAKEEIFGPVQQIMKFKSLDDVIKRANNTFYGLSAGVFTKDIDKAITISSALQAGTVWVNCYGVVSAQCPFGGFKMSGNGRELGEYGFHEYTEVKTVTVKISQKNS
PNC inhibitor – High Content Assay for Compounds that inhibit the Assembly of the Perinucleolar Compartment; PC3M PTB-GFP, PNC prevalence imaging, 16 h; hits give low values; activity change (PNC), negative = inhibition, % at 10 µM; hit rate 3.1% among 140,000;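 active means readout at or below -70, meaning at least 70% loss of cells showing the perinucleolar compartment, a nuclear body marking cancer cells; inconclusive means readout between -30 and a set limit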;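 further: plate controls were DMSO wells for no effect and camptothecin positive control wells for full effect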
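Compounds are pinned in duplicate onto adhered PC3M cells stably expressing GFP-tagged PTB and incubated 16 h at 37 C. Cells are then fixed, nuclei stained with Hoechst, and PNC-positive cells counted.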
Active calls of the source: *; ? = inconclusive; / = no result given; [ ] = dose if it differs, or a comment. This is a sample that favours compounds with a hit; in the whole collection about 10% have one here. Unless noted, the call rests on the fitted dose curve; in most records, active means well fitted inhibition curve with a large enough effect (not every such curve was filed as active); inconclusive means small, poorly fitted or top-dose-only effect, or another doubt; inactive means no such curve, though single readings can be large or run the other way. Unless noted, on the % scale 0 is the no-effect control and ±100 the full control effect.

SMILES | Lamin A splicing | HPGD block | IMPase cell inh | KinaseGlo FLuc | ALDH1A1 inh | PNC inhibitor
COc1ccc(/C=C/c2cc(OC)c(OC)cc2CC[N+](C)(C)C)cc1 | / | ? | / | -3% | -8% | /
Cc1nnc(SCC(=O)Nc2ccc(Cl)cn2)s1 | 0% | -1% | -3 | 2% | -11% | -119*
Cc1ccccc1N=C1N=C(N)c2ccccc21 | ? | -1% | 0 | 5% | 11% | -96*
CCS(=O)(=O)N1CC(=O)N(c2cc(Cl)ccc2C)C(C)(C(=O)NC2CCCCCC2)C1 (stereo not given) | 3%[46 µM] | / | / | / | / | /
c1ccc(Cn2ncc3c2ncn2c(-c4ccncc4)nnc32)cc1 | 6% | -20% | 7 | -1% | 2% | 1
O=C(O)CN1C(=O)/C(=C/c2ccc(SCc3ccccc3)o2)SC1=S | ? | / | / | -3% | 3.5µM* | /
CC1(C(=O)Nc2ccccc2)Cc2ccccc2C(=O)O1 (stereo not given) | ? | / | / | -2% | -9% | /
CCC1=NNc2cccc3c(OC)ccc1c23 | 8% | 14µM* | 13 | -21% | ? | 30
Cc1cccc(Cn2cc(/C=C(/C#N)C(=O)Nc3cccc(Cl)c3)c3ccccc32)c1 | / | / | -6 | / | / | /
COc1cccc(/C=C2\SC(=S)N(N3CCOCC3)C2=O)c1OC | 5% | -9% | -1 | 1% | 14µM* | -8
CCn1c(SCc2ccccc2)nnc1C1CCN(S(=O)(=O)c2ccc(OC)cc2)CC1 | -1% | -12% | 14 | 3% | 5µM* | 64
O=c1c(-c2cc(F)cc(F)c2)nc2cncnc2n1-c1ccccc1 | 1% | / | / | / | 13% | /
O=C(O)CCC(NC(=O)C1CCCN1C(=O)OCc1ccccc1)C(=O)O (stereo not given) | / | / | / | 3% | 3% | /
COc1ccc(NC(=O)C(Cl)=C(Cl)Cl)cn1 | ? | / | / | -4% | ? | /
C=CC[C@@H]1C=C[C@@H](O/N=C\c2ccc(C(=O)N3[C@H](c4ccc(C)cc4)[C@@H](C)CC[C@H]3C(=O)OC)cc2)[C@@H](CO)O1 | / | / | / | / | 16%[13.5 µM] | /
COc1ccc(-n2c(=S)[nH]c3cc(C(=O)NCCCN4CCCC4=O)ccc3c2=O)cc1OC | 3% | -6% | 7 | 2% | 2.5µM* | 2
Brc1cccc(CNCc2cccs2)c1 | 9% | -11% | / | -2% | 8% | -89*
FC(F)(F)c1ccc(Cl)c(NC(=S)NC2CC2)c1 | 0% | 1% | -1 | -3% | 20% | 8
CN(Cc1ccco1)c1cc(-c2cccc(NS(C)(=O)=O)c2)ncn1 | 18% | / | / | / | ? | /
N#CCCN1CCN(C2=NC(=O)C(=C3CCCCC3)S2)CC1 | ? | ? | -4 | -9% | 1.3µM* | 19
O=C(CCN1CCOCC1)c1ccc(Cl)cc1 | / | / | / | -5% | 0.089µM* | /
O=C(CN1CCOCC1)Nc1ccc(Oc2ccc(NC(=O)CN3CCOCC3)cc2)cc1 | 10% | ? | -5 | 2% | 18µM* | 5
Nc1cccc(Oc2ccc3c(c2)C(=O)N(CC2CCCO2)C3=O)c1 (stereo not given) | / | / | / | / | 8.9µM* | /
COCCn1c(C)cc(O)c(C(c2ccccc2)N2CCN(CCO)CC2)c1=O (stereo not given) | 1%[46 µM] | / | / | / | / | /
O=C(NC1CCCCC1)C(c1cccs1)N(C(=O)c1ccco1)c1ccc2c(c1)OCCO2 (stereo not given) | -3% | -9% | -12 | -1% | ? | -100*
SMILES | Lamin A splicing | HPGD block | IMPase cell inh | KinaseGlo FLuc | ALDH1A1 inh | PNC inhibitor
O=C(NC1CCCC1)O[C@@H]1C(=O)c2cc(Br)ccc2O[C@H]1c1ccc2c(c1)OCO2 | / | -6% | / | -2% | -6% | /
COc1cccc(C2NC(=O)NC(O)(C(F)(F)F)C2C(=O)c2cccnc2)c1OC (stereo not given) | 4% | 4% | -3 | -3% | 11µM* | ?
CCN(CC)c1ccc(C=Nc2ccc(C)cc2)c(O)c1 | ? | -25% | -6 | -6% | ? | 82
O=C(Nc1ccc2c(c1)OCO2)c1ccc(N2CCCC2)c([N+](=O)[O-])c1 | ? | -21% | / | 1% | 16µM* | 96
COc1ccc(NC(=O)COC(=O)Cc2c[nH]c3ccccc23)cc1OC | -10%[46 µM] | / | / | 3% | 1% | /
O=C(CN1C(=O)CCC1=O)Nc1nc(-c2ccc(Oc3ccccc3)cc2)cs1 | -16% | 18µM* | -12 | 6% | -5% | -12
O=C(O)c1ccc(S(=O)(=O)N=Nc2c(O)[nH]c3ccccc23)cc1 | / | ? | / | 6%[7.66 µM] | ? | /
CNc1ncnc2ccc(-c3ccccc3C)cc12 | 2% | / | / | / | -8% | /
O=C(Nc1ccc(N2CCOCC2)cc1)c1ccc(S(=O)(=O)N2CCCCC2)cc1 | 2% | / | -10 | / | 0.11µM* | ?
CCCCSc1nc2c(cc1C#N)CCC2 | 20% | -13% | -2 | 0% | ? | 34
c1ccc(OCc2nnc3sc(-c4cccs4)nn23)cc1 | -2% | 8.9µM* | -13 | 2% | 3.5µM* | ?
Cc1cccc(OCC(=O)NCC2(N3CCN(C)CC3)CCCCC2)c1 | 23%[46 µM] | / | / | / | / | /
COc1ccccc1NS(=O)(=O)c1cc(C(=O)O)ccc1F | / | -7% | / | -1% | 0% | /
O=C(O)/C=C(/C(=O)O)[C@]12CCN3CC4=CCO[C@@H]5CC(=O)N[C@@H]1C5[C@H]4C[C@H]32 (stereo not given in full) | / | -5% | / | -1%[7.66 µM] | -2%[13.5 µM] | /
CC(C)CNC1=CC(=O)CC(c2ccco2)C1 (stereo not given) | -1% | -24% | -2 | -9% | 14µM* | -81*
O=C(O)/C=C/c1cn(-c2ncc(C(F)(F)F)cc2Cl)c2ccccc12 | 13% | 2µM* | 24 | -5% | -15% | ?
CCOC(=O)c1ccc(NC(=S)N2CCN(CCN=CC3=C(O)CC(C)(C)CC3=O)CC2)cc1 | ? | / | / | 1% | 0.5µM* | /
O=C(NCc1cn2ccsc2n1)c1cccc(C(F)(F)F)c1 | 19% | -13% | -6 | 1% | 9% | -14
O=C1Nc2ccc(Br)cc2C1=Nc1ccc(-c2nnc3n2CCCCC3)cc1 | 7% | 4µM* | 3 | -2% | -5% | ?
O=C1CC(c2ccco2)CC(O)=C1C=Nc1cc(Cl)ccc1Cl (stereo not given) | -8% | -19% | / | -1% | ? | -24
COc1cccc(-c2csc(N3CCN(C(=S)Nc4ccc(Cl)cc4)CC3)n2)c1 | -11% | -21% | 1 | -1% | 0.089µM* | 100
